Experimental data from the supplement of paper PMC11732987, “Enantioselective OTUD7B fragment discovery through chemoproteomics screening and high-throughput optimisation” (Communications Chemistry, 2025).

The compounds below were run against T1, USP22 (UniProt Q9UPT9) (assay: log2 ratio of Biotin-Ahx-Ub-VS probe labelling (fragment/DMSO); higher = less target engagement (more negative = stronger competition), active = hit call of the paper (q ≤ 0.05, log2 ratio ≤ -1)). Conditions: compound concentration: 200 uM; treatment time: 3 h.
T1 sequence (whole entry): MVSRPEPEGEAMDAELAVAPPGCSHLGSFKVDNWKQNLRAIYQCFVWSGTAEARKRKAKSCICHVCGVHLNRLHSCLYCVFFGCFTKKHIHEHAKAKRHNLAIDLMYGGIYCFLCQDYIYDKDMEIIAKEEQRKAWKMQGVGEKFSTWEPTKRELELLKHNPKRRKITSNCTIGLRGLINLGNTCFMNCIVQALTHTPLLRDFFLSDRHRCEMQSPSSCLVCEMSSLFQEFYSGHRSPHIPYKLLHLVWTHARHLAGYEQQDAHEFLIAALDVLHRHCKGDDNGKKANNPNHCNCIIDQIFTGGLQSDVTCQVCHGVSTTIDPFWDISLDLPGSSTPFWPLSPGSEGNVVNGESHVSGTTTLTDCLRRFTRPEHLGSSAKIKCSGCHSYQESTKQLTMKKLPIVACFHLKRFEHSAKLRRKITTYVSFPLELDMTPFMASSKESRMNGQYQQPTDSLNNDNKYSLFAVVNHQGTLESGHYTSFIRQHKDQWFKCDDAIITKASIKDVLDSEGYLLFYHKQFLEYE
Method: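 Competitive ABPP in HEK293T cell lysate. Lysates were treated with each chloroacetamide fragment at 200 µM for 3 h, then with Biotin-Ahx-Ub-VS (0.5 µM, 1 h), NeutrAvidin-enriched and analysed by diaPASEF LC-MS/MS. Protein LFQ was median-normalised; average log2 ratio is fragment/DMSO from an unpaired t-test (n=3 treated, n=44 DMSO). Hits: q ≤ 0.05, log2 ratio ≤ -1, unique peptides ≥ 2.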

log2 ratio of Biotin-Ahx-Ub-VS probe labelling, inactive:
N#Cc1ccc(Cl)cc1NC(=O)CCl 0.184
Cc1ccc(CC(NC(=O)CCl)c2ccccn2)cc1.Cl (stereo not given) -0.153
O=C(CCl)N1CCCCC12CCOCC2 -0.332
Cc1ncsc1CCNC(=O)CCl 0.314
O=C(CCl)Nc1ccc(N2CCCC2=O)cc1 0.36
Cc1noc(N2CCN(C(=O)CCl)CC2)n1.Cl 0.0656
CC(O)CC1CCN(C(=O)CCl)CC1 (stereo not given) 0.037
O=C(CCl)N1CCC(C(=O)N2CCCC2)CC1 0.0347
COCC1C=CCCN1C(=O)CCl (stereo not given) -0.0428
Cc1nc(CN2CCN(C(=O)CCl)CC2)cs1 -0.169
CC(NC(=O)CCl)c1csc(-c2ccccc2)n1.Cl (stereo not given) -0.723
Cc1cccn2cc(CCNC(=O)CCl)nc12.Cl -0.0399
O=C(CCl)Nc1cc2c(cc1Cl)OCCCO2 0.133
O=C(CCl)N1CCC(c2ccn[nH]2)C1 (stereo not given) -0.234
O=C(CCl)Nc1ccc(Cl)c(F)c1 -0.253
Cn1cc(CN(Cc2ccc(Cl)cc2)C(=O)CCl)cn1 0.0724
O=C(CCl)NCCc1ccc2c(c1)OCCO2 0.0144
Cc1cccc(C)c1NC(=O)CCl 0.0867
CCN(C(=O)CCl)C1CCS(=O)(=O)C1 (stereo not given) -0.0368
CN(CCC(O)c1ccc(Br)cc1)C(=O)CCl (stereo not given) -0.43
Cc1nnc(C(NC(=O)CCl)c2ccccc2)n1C (stereo not given) 0.332
O=C(CCl)N1CCC(S(=O)(=O)c2ccc(F)cc2)CC1 0.191
Cc1ccc(N(CCC#N)C(=O)CCl)cc1C 0.0466
Cl.Cn1ncc2c1CCCC2NC(=O)CCl (stereo not given) 0.202
Cc1cccc(N2CCC(NC(=O)CCl)C2=O)c1 (stereo not given) 0.199
O=C(CCl)N1CCOC2(CCC2)C1 0.184
Cc1ccc(CN(CCO)C(=O)CCl)cc1 -0.0829
Cl.O=C(CCl)N1CCn2ncc(O)c2C1 -0.609
Cc1c(NC(=O)CCl)c(=O)n(-c2ccccc2)n1C -0.000691
NC(=O)C1CCCCN1C(=O)CCl (stereo not given) 0.159
O=C(CCl)N1c2ccccc2NC(=O)C12CCCC2 0.00548
O=C(CCl)NCc1noc(C2CC2)n1 -0.122
CC(C)n1nccc1NC(=O)CCl 0.134
Cc1ccccc1OCC(=O)N1CCN(C(=O)CCl)CC1 0.0214
Cc1ccc(C)c(NC(=O)CCl)c1 -0.27
O=C(CCl)NC1CCOc2ccccc21 (stereo not given) -0.51
O=C(CCl)N(Cc1ccsc1)C1CC1 0.255
CC1(NC(=O)CCl)CCS(=O)(=O)C1 (stereo not given) -0.238
CS(=O)(=O)c1ccc(CNC(=O)CCl)cc1 -0.163
O=C(CCl)NC1(c2ccc3c(c2)OCCO3)CCCC1 0.0133
